B1: unnamed (peptide)
chain: VFQFQMPTTPISTKM

molecular target: AgAbp1; test: SPOT peptide array binding signal intensity (averaged, normalized) (arbitrary units (background-subtracted, floor 0; scale differs between SH3 domains)); higher = stronger binding of the SH3 domain to the peptide
Method in brief: (§1)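 To measure binding, SH3 domains from four yeast species were fused to GST, expressed in E. coli BL21(DE3) and purified on glutathione Sepharose. Each domain was incubated at 10 μg/ml overnight at 4°C on cellulose membranes with synthetic 15-mer peptides whose cysteines were replaced by serines. Anti-GST antibody, an HRP anti-mouse secondary and luminol were used for detection, and images were quantified with Genespotter. Reported binding signal is normalized, background-subtracted spot intensity averaged over replicates, in arbitrary units that differ between domains.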

Row | Binder | SPOT peptide array binding signal intensity
1 | B1 | ≤ 0

molecular target: AgBbc1; test: as above
Method in brief: as §1

Row | Binder | SPOT peptide array binding signal intensity
2 | B1 | 10

molecular target: AgBem1-D1; test: as above
Method in brief: as §1

Row | Binder | SPOT peptide array binding signal intensity
3 | B1 | 132

molecular target: AgBzz1-D1; test: as above
Method in brief: as §1

Row | Binder | SPOT peptide array binding signal intensity
4 | B1 | 22.5

molecular target: AgBzz1-D2; test: as above
Method in brief: as §1

Row | Binder | SPOT peptide array binding signal intensity
5 | B1 | 9

molecular target: AgCyk3; test: as above
Method in brief: as §1

Row | Binder | SPOT peptide array binding signal intensity
6 | B1 | 1

molecular target: AgFus1; test: as above
Method in brief: as §1

Row | Binder | SPOT peptide array binding signal intensity
7 | B1 | 346

molecular target: AgHof1; test: as above
Method in brief: as §1

Row | Binder | SPOT peptide array binding signal intensity
8 | B1 | 5

molecular target: AgHse1; test: as above
Method in brief: as §1

Row | Binder | SPOT peptide array binding signal intensity
9 | B1 | 428

molecular target: AgLsb1; test: as above
Method in brief: as §1

Row | Binder | SPOT peptide array binding signal intensity
10 | B1 | 2

molecular target: AgLsb4; test: as above
Method in brief: as §1

Row | Binder | SPOT peptide array binding signal intensity
11 | B1 | ≤ 0

molecular target: AgMyo5; test: as above
Method in brief: as §1

Row | Binder | SPOT peptide array binding signal intensity
12 | B1 | 14.8

molecular target: AgNbp2; test: as above
Method in brief: as §1

Row | Binder | SPOT peptide array binding signal intensity
13 | B1 | 344

molecular target: AgRvs167; test: as above
Method in brief: as §1

Row | Binder | SPOT peptide array binding signal intensity
14 | B1 | 1.33

molecular target: AgSho1; test: as above
Method in brief: as §1

Row | Binder | SPOT peptide array binding signal intensity
15 | B1 | 251

molecular target: AgSla1-D1-D2; test: as above
Method in brief: as §1

Row | Binder | SPOT peptide array binding signal intensity
16 | B1 | 1.5

molecular target: AgSla1-D3; test: as above
Method in brief: as §1

Row | Binder | SPOT peptide array binding signal intensity
17 | B1 | 3

molecular target: CaAbp1-D1; test: as above
Method in brief: as §1

Row | Binder | SPOT peptide array binding signal intensity
18 | B1 | 59

molecular target: CaAbp1-D2; test: as above
Method in brief: as §1

Row | Binder | SPOT peptide array binding signal intensity
19 | B1 | 116

molecular target: CaBbc1; test: as above
Method in brief: as §1

Row | Binder | SPOT peptide array binding signal intensity
20 | B1 | 34

molecular target: CaBem1-D1; test: as above
Method in brief: as §1

Row | Binder | SPOT peptide array binding signal intensity
21 | B1 | 111

molecular target: CaBzz1-D1; test: as above
Method in brief: as §1

Row | Binder | SPOT peptide array binding signal intensity
22 | B1 | 152

molecular target: CaBzz1-D2; test: as above
Method in brief: as §1

Row | Binder | SPOT peptide array binding signal intensity
23 | B1 | 101

molecular target: CaCyk3; test: as above
Method in brief: as §1

Row | Binder | SPOT peptide array binding signal intensity
24 | B1 | 13

molecular target: CaFus1; test: as above
Method in brief: as §1

Row | Binder | SPOT peptide array binding signal intensity
25 | B1 | 820

molecular target: CaHof1; test: as above
Method in brief: as §1

Row | Binder | SPOT peptide array binding signal intensity
26 | B1 | 0.5

molecular target: CaHse1; test: as above
Method in brief: as §1

Row | Binder | SPOT peptide array binding signal intensity
27 | B1 | 303

molecular target: CaLsb1; test: as above
Method in brief: as §1

Row | Binder | SPOT peptide array binding signal intensity
28 | B1 | 2.5

molecular target: CaLsb4; test: as above
Method in brief: as §1

Row | Binder | SPOT peptide array binding signal intensity
29 | B1 | 407

molecular target: CaMyo5; test: as above
Method in brief: as §1

Row | Binder | SPOT peptide array binding signal intensity
30 | B1 | 92.8

molecular target: CaNbp2; test: as above
Method in brief: as §1

Row | Binder | SPOT peptide array binding signal intensity
31 | B1 | 985

molecular target: CaRvs167; test: as above
Method in brief: as §1

Row | Binder | SPOT peptide array binding signal intensity
32 | B1 | 32.7

molecular target: CaRvs167-3; test: as above
Method in brief: as §1

Row | Binder | SPOT peptide array binding signal intensity
33 | B1 | 4.5

molecular target: CaSho1; test: as above
Method in brief: as §1

Row | Binder | SPOT peptide array binding signal intensity
34 | B1 | 922

molecular target: CaSla1-D1-D2; test: as above
Method in brief: as §1

Row | Binder | SPOT peptide array binding signal intensity
35 | B1 | 404

molecular target: CaSla1-D3; test: as above
Method in brief: as §1

Row | Binder | SPOT peptide array binding signal intensity
36 | B1 | 454

molecular target: ScAbp1; test: as above
Method in brief: as §1

Row | Binder | SPOT peptide array binding signal intensity
37 | B1 | 4
